For three compounds, outcome and AC50 results are on record in PubChem BioAssay (EPA / NIEHS).

Records with an inconclusive call do not appear. Calls of active or inactive are those of the source. Rule for the calls, unless noted: active = hit-call score of the fitted dose curve at least 0.9, where 1 is the maximum; inactive = score below 0.9.

Experiment [1] can be described thus: ACEA_ER_80hr: ACEA Biosciences xCELLigence Real-Time Cell Analysis on Estrogen Receptor Agonism for Proliferation (AID 2282667; active = hit-call score of the fitted dose curve at least 0.9, where 1 is the maximum). Conditions: T47D proliferation, impedance (xCELLigence), 80 h. The method, boiled down:
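T-47D cells monitored by electrical impedance (xCELLigence) with compound present throughout; 80 h timepoint, positive-direction fitting versus DMSO. Eight-point 1:4 dilutions from 100 uM final, duplicate plates.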

Experiment [2] is described as follows: APR_HepG2_CellCycleArrest_24hr: Apredica 24-hour HepG2 Assay for Cell Cycle Arrest (AID 2282905).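 Note: cell cycle arrest scored as ratio of 2N to 4N nuclear DNA content.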 Conditions: imaging, actives raise or lower the signal. The method, boiled down: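 Readout: Hoechst 33342 nuclear DNA content by high-content fluorescent imaging, six images/well, 20x. Human HepG2 liver cells, 24 hr compound exposure, 0.39–200 uM, final DMSO 0.5% v/v. Gain or loss fitted relative to DMSO baseline.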

Experiment [3] in a line: APR_HepG2_NuclearSize_24hr: Apredica 24-hour HepG2 Assay for Nuclear Size (AID 2282907). The following applies: high-content imaging, actives raise or lower the signal. In short, it runs like this: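 Read-out: nuclear diameter from Hoechst 33342 (2 ug/mL) imaging of fixed HepG2 cells, 20x, six fields/well. Compounds ran at 0.39–200 uM for 24 hr, 0.5% DMSO final. Gain or loss was fitted bidirectionally relative to the DMSO baseline.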

Experiment [4] in a line: APR_HepG2_CellLoss_24hr: Apredica 24-hour HepG2 Assay for Cell Loss (AID 2282908).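 For AC50: fit in both directions so a hit may be cell loss or gain.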 Conditions: high-content imaging. The method, boiled down: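 Read-out: Hoechst 33342-stained nuclei counted by automated fluorescence imaging after formaldehyde fixation and Triton permeabilization. Ten concentrations, 0.39 to 200 uM, duplicate wells, 0.5% DMSO final. Gain or loss of signal fitted relative to DMSO baseline.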

A short description of experiment [5]: APR_HepG2_MicrotubuleCSK_24hr: Apredica 24-hour HepG2 Assay for Microtubule CSK Stabilty (AID 2282909). Conditions: HepG2 microtubule cytoskeleton imaging, actives raise or lower the signal. In short, it runs like this:
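Read-out: alpha-tubulin immunofluorescence intensity by automated high-content imaging of fixed HepG2 cells after 24 h compound treatment. Ten concentrations, 0.39 to 200 uM, in duplicate; DMSO 0.5% v/v. Taxol positive control; DMSO-normalized bidirectional curve fitting.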

A short description of experiment [6]: APR_HepG2_MitoticArrest_24hr: Apredica 24-hour HepG2 Assay for Mitotic Arrest (AID 2282910). Conditions: high-content imaging, actives raise or lower the signal. In short, it runs like this:
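HepG2, 24 hr dosing, 0.39–200 uM, 0.5% DMSO final. Formaldehyde-fixed, Triton-permeabilised, anti-phospho-histone H3 plus Hoechst. ArrayScan imaging at 20x; bidirectional fit vs DMSO baseline.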

The nature of experiment [7]: APR_HepG2_MitoMembPot_24hr: Apredica 24-hour HepG2 Assay for Mitochondrial Membrane Potential (AID 2282911). Conditions: imaging, actives raise or lower the signal. In short, it runs like this: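 HepG2 cells exposed 24 h to 0.39–200 uM compounds in duplicate, 0.5% v/v DMSO final. MitoTracker Red CMXRos 250 nM loaded 30 min before formaldehyde fixation; high-content imaging at 20x, bidirectional fit versus DMSO.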

Experiment [8] is described as follows: APR_HepG2_MitoMass_24hr: Apredica 24-hour HepG2 Assay for Mitochondrial Mass (AID 2282912). Conditions: high-content imaging, actives raise or lower the signal. The method, boiled down: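 HepG2, 24 hr dosing, 10 concentrations 0.39–200 uM in duplicate, DMSO 0.5% final. MitoTracker Red CMXRos 250 nM, 30 min pre-fix; 3.7% formaldehyde fix. Imaging-based fluorescence intensity; gain/loss fit vs DMSO baseline.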

A short description of experiment [9]: APR_HepG2_p53Act_24hr: Apredica 24-hour HepG2 Assay for p53 Activation (AID 2282913).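 Note: p53 protein immunofluorescence averaged per cell in HepG2 with Hoechst nuclei.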 The following applies: high-content imaging, actives raise or lower the signal. The method, boiled down:
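HepG2 cells exposed 24 h to compounds at 0.39–200 uM in duplicate, 0.5% v/v DMSO final; fixed, permeabilized, stained with anti-p53 antibody and Hoechst 33342; fluorescence imaging; bidirectional curve fit versus DMSO.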

A short description of experiment [10]: APR_HepG2_CellCycleArrest_72hr: Apredica 72-hour HepG2 Assay for Cell Cycle Arrest (AID 2282914). The following applies: high-content imaging, actives raise or lower the signal. In short, it runs like this: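 HepG2 cells exposed 72 h in duplicate to 0.39–200 uM compound, 0.5% DMSO final. Formaldehyde-fixed, Hoechst 33342-stained nuclei imaged at 20x, six fields per well; DNA content per valid cell quantified by cell-cycle image analysis, bidirectional fit versus DMSO.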

The nature of experiment [11]: APR_HepG2_CellLoss_72hr: Apredica 72-hour HepG2 Assay for Cell Loss (AID 2282915). Conditions: high-content imaging. In short, it runs like this: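 HepG2 cells exposed 72 h to compound at 0.39–200 uM (10 concentrations, duplicate) in 0.5% DMSO. Fixed with 3.7% formaldehyde and Hoechst 33342-stained. Imaged at 20x; nuclear count gives cell number, fitted bidirectionally versus DMSO.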

Experiment [12] can be described thus: APR_HepG2_P-H2AX_72hr: Apredica 72-hour HepG2 Assay for H2AX Phosphorylation (AID 2282916).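 Note: phospho-histone H2A.x immunostain intensity per cell marking DNA damage.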 Conditions: imaging, actives raise or lower the signal. In short, it runs like this: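 Readout: phospho-H2A.x immunofluorescence (FITC secondary) plus Hoechst nuclear stain, high-content imaging at 20x, six fields/well. HepG2, 72 hr compound exposure, 0.39–200 uM, final DMSO 0.5% v/v. Gain or loss fitted relative to DMSO baseline.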

Experiment [13] in a line: APR_HepG2_MitoMembPot_72hr: Apredica 72-hour HepG2 Assay for Mitochondrial Membrane Potential (AID 2282917). Conditions: imaging, actives raise or lower the signal. In short, it runs like this:
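HepG2 cells dosed 72 hr with compound at 0.39–200 uM in duplicate, 0.5% v/v DMSO final. Mitochondria stained with 250 nM MitoTracker Red CMXRos for 30 min before formaldehyde fixation, imaged by high-content fluorescence; bidirectional fit versus DMSO.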

Experiment [14] is described as follows: APR_HepG2_MitoticArrest_72hr: Apredica 72-hour HepG2 Assay for Mitotic Arrest (AID 2282918). Conditions: high-content imaging, actives raise or lower the signal. The method, boiled down:
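HepG2 cells treated 72 h at 0.39–200 uM, 0.5% DMSO final; formaldehyde-fixed, stained with Hoechst 33342 and phospho-histone H3 antibody, imaged by high-content fluorescence; bidirectional fit versus DMSO.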

A short description of experiment [15]: APR_HepG2_MicrotubuleCSK_72hr: Apredica 72-hour HepG2 Assay for Microtubule CSK Stabilty (AID 2282919). Conditions: HepG2 microtubule cytoskeleton, high-content imaging, actives raise or lower the signal. The method, boiled down:
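HepG2, 72 hr cmpd exposure, 0.39–200 uM (10 pts, duplicate), 0.5% DMSO. 3.7% formaldehyde fix, 0.5% Triton perm, anti-alpha-tubulin/Cy5 plus Hoechst. HCS fluorescence intensity; bidirectional fit vs DMSO baseline; taxol as positive control.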

A short description of experiment [16]: APR_HepG2_P-H2AX_24hr: Apredica 24-hour HepG2 Assay for H2AX Phosphorylation (AID 2282920). Conditions: high-content imaging, actives raise or lower the signal. The method, boiled down: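 HepG2 cells dosed 24 h at 0.39–200 uM (10 points, duplicate, 0.5% DMSO final). Formaldehyde-fixed and permeabilized, then immunostained for phospho-H2A.x with Hoechst. Fluorescence quantified by high-content imaging, fitted bidirectionally versus DMSO.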

A short description of experiment [17]: APR_HepG2_StressKinase_72hr: Apredica 72-hour HepG2 Assay for Stress Kinase (AID 2282921). The following applies: HepG2 stress kinase (phospho-c-Jun) imaging, actives raise or lower the signal. In short, it runs like this: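 Phospho-c-Jun immunofluorescence measured by high-content imaging at 20x, six fields per well; bidirectional curve fitting against DMSO as baseline. Dosing: 0.39–200 uM, 72 h, 0.5% DMSO final.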

Experiment [18] is described as follows: APR_HepG2_StressKinase_24hr: Apredica 24-hour HepG2 Assay for Stress Kinase (AID 2282922). The following applies: HepG2 stress kinase (phospho-c-Jun) imaging, actives raise or lower the signal. The method, boiled down:
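Read-out: phospho-c-Jun immunofluorescence (Cy3 secondary) quantified by high-content imaging at 20x, nuclei defined by Hoechst 33342. Human HepG2 liver cells dosed 24 hr, 0.39–200 uM, DMSO 0.5% v/v; gain or loss of signal fitted relative to DMSO.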

Experiment [19] can be described thus: APR_HepG2_p53Act_72hr: Apredica 72-hour HepG2 Assay for p53 Activation (AID 2282923).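 Note: average cellular p53 protein immunofluorescence intensity in HepG2 cells.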 The following applies: high-content imaging, actives raise or lower the signal. The method, boiled down: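 Readout: p53 immunofluorescence quantified by automated high-content imaging at 20x, six fields per well, nuclei located via Hoechst. Dosing ran 72 hr over ten concentrations from 0.39 to 200 uM; bidirectional curve fitting against DMSO baseline.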

Experiment [20] in a line: APR_HepG2_MitoMass_72hr: Apredica 72-hour HepG2 Assay for Mitochondrial Mass (AID 2282924).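 Note: MitoTracker Red CMXRos stain intensity per cell imaged as mitochondrial mass.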 The following applies: high-content imaging, actives raise or lower the signal. The method, boiled down:
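Read-out: MitoTracker Red fluorescence intensity from automated imaging (20x, six fields per well) in human HepG2 liver cells. Dosing ran 72 hr, 0.39–200 uM, 0.5% DMSO; bidirectional curve fitting versus DMSO baseline.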

In the case of `Cc1oc(-c2ccccc2)nc1CCOc1ccc(C[C@H](Nc2ccccc2C(=O)c2ccccc2)C(=O)O)cc1`, the call in experiment [1], in [2], in [3], in experiment [5], in experiment [8] and in experiment [15] was inactive. For the same compound, the call in [17], in experiment [18] and in experiment [20] was inactive. For the same compound, the AC50 in experiment [4] is 84.9 µM (active); in experiment [6], 84.9 µM (active); in [7] it was 109 µM (active); in experiment [9] it was 107 µM (active); in [10], 82.7 µM (active); in experiment [11], 53.3 µM (active). Also, the AC50 is 59 µM (active) in experiment [12]; 120 µM (active) in experiment [13]; 67.8 µM (active) in experiment [14]; 81.7 µM (active) in experiment [16]; 95.7 µM (active) in experiment [19].
For the compound `CCCCCCCCCCCCc1ccccc1S(=O)(=O)O`, the compound was classed as inactive in experiment [1], in experiment [2], in [3], in experiment [5], in [7] and in [8]. Further, the call in experiment [10], in experiment [13], in experiment [15] and in experiment [18] was inactive. Also, the AC50 in experiment [4] was 116 µM (active); in experiment [6], 106 µM (active); in [9] it was 120 µM (active); in experiment [11], 149 µM (active); in [12], 111 µM (active); in experiment [14], 107 µM (active). Further, the AC50 in experiment [16] was 119 µM (active); in experiment [17] it was 112 µM (active); in experiment [19], 106 µM (active); in [20], 120 µM (active).
As for `Oc1cccc(O)c1`, the call in [1], in experiment [2], in experiment [3], in [4], in experiment [5] and in [6] was inactive. Further, the compound was called inactive in experiment [7], in experiment [8], in experiment [9], in [10], in experiment [11] and in experiment [12]. For the same compound, the compound was classed as inactive in experiment [13], in [14], in experiment [15], in experiment [16], in experiment [17] and in [18]. Further, the result in experiment [19] and in experiment [20] was inactive.

A word on the AC50: it is the concentration giving half of the maximal activity seen.
